SMILES strings stand for the structures. The whole screen tested about 360,000 compounds, of which about 2,400 (0.67%) were called active. No stated cut-off is given here; in the data, active means enhancement above about 30%; inactive means the rest. What follows is part of a selection rich in actives, with near analogues and random picks from the rest.

In the test the target is Thyrotropin-releasing hormone receptor (Homo sapiens) (UniProt P34981). In words: qHTS for Small Molecule Agonists and Allosteric Enhancers of Human TRH Receptor: Primary Screen for Enhancers. Further: 0% is about no effect. Particulars: TRHR cells, fluo-8 calcium fluorescence, EC20 TRH enhancement; at 2 µM; active compounds read high. A digest of the protocol: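 TRHR-expressing cells loaded with fluo-8 calcium dye were read kinetically (ex 480/em 530) during compound addition, then stimulated with an EC20 of TRH (10 nM final). Enhancement of the Gq-mediated intracellular calcium response was scored.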
Thyrotropin-releasing hormone receptor (Homo sapiens), sequence (P34981 whole entry, looked up): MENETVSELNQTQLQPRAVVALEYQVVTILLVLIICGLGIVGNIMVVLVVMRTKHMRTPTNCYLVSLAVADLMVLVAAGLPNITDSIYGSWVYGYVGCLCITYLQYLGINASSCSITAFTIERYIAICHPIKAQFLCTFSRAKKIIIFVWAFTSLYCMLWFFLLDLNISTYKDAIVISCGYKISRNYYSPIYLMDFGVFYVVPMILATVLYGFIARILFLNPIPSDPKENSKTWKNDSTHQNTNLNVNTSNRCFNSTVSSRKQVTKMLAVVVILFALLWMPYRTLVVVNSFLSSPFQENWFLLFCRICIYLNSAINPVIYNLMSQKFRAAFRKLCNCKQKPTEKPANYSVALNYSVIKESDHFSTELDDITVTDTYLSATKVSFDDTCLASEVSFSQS
For orientation: qHTS replaces the single test concentration by a dilution series.
As for `O=c1c(=O)n(Cc2c(F)cccc2Cl)ccn1Cc1ccccc1`, the enhancement is 6.97% (inactive). As for `Cc1nc(CN(C)C(=O)CC2C(=O)NCCN2Cc2ccc(F)cc2)cs1` (stereo not given), the enhancement was 20.6% (inactive). Take `CCOC(=O)/C(C#N)=C\c1c(C)cc(C)c(COC(C)=O)c1C`: the enhancement was 14.9% (inactive).

Turning to `COC(=O)c1c(NC(=O)c2ccc(Cl)c(Cl)c2)sc2c1CCCC2`, the enhancement is 12.7% (inactive).

As to `Cc1sc(NC(=O)C2=COCCO2)c(C#N)c1C`, the enhancement is 2.25% (inactive). `CCCCN(C(=O)c1ccc2ccccc2c1)c1c(N)n(CCCC)c(=O)[nH]c1=O`: the enhancement was -1.43% (inactive). As to `COC(=O)c1ccc(NC(=O)CCc2c(C)nc3c(c(C)nn3-c3ccc(C)cc3)c2C)cc1`, the enhancement is 0.187% (inactive). As for `CCOC(=O)C1=C(O)/C(=C/c2cc(C)n(-c3ccccc3)c2C)N=C1C`, the enhancement was 43.5% (active).

Turning to `CCOC(=O)C1CCC(CN(Cc2ccc(OC)cc2)S(=O)(=O)c2ccc(F)c(C(=O)Nc3cc(C)ccc3C)c2)CC1` (stereo not given), the enhancement is -3.18% (inactive). As for `CCC(Sc1nc2n[nH]c(C)c2c(=N)n1-c1ccccc1Cl)C(=O)N(CC)CC` (stereo not given), the enhancement is -2.62% (inactive).

`NC(=O)CSc1nc2c(oc3ccccc32)c(=O)n1Cc1ccccc1`: the enhancement is -1.53% (inactive).

Take `Cc1cc(Cl)ccc1OCC(=O)N(Cc1ccc(N(C)C)cc1)C1CCS(=O)(=O)C1` (stereo not given): the enhancement is -2.26% (inactive). Consider `O=C(Cc1ccccc1)Nc1sc2c(c1C(=O)Nc1ccc(Br)cc1)CCC2`, for which the enhancement is 1% (inactive). Consider `Cc1c(/C=N\NC(=O)c2cc3ccccc3o2)c2ccccc2n1C`, for which the enhancement was 44.3% (active).

`COCC(C)NS(=O)(=O)c1ccc(N2CCCCS2(=O)=O)cc1` (stereo not given): the enhancement was 6.76% (inactive). As for `COc1cc(OC)cc(C(=O)Nc2ccc3nc(Nc4cccc(C(F)(F)F)c4)cc(C)c3c2)c1`, the figure is -5.96% (inactive); as for `COc1ccc(CCn2ccc(O)c(Cc3ccc(Cl)cc3Cl)c2=O)cc1OC`, 54.5% (active). Take `Cc1nc2nc(SCC(=O)NC3CCC(C)CC3)nn2c(C)c1Cc1ccccc1Cl` (stereo not given): the enhancement is 3.16% (inactive).

Regarding `Cc1ccc(SCC(=O)Nc2ccc3oc(-c4ccccc4F)nc3c2)cc1`, the enhancement was -1.22% (inactive). As for `COc1cccc(C(=O)NCCSc2ccc(Br)cc2)c1`, the figure is 31.9% (active); as for `COc1ccccc1C(=O)NCC(=O)NCCSc1ccc(Br)cc1`, 0.828% (inactive). As for `COc1ccc(NC(=O)Cn2c(=O)n(CCC(C)C)c(=O)c3cccnc32)cc1Cl`, the enhancement is 5.35% (inactive). As for `Cc1c(Cl)cccc1NC(=O)c1noc2c1CCCC2`, the enhancement is 7.16% (inactive). `COc1ccccc1CNC(=O)c1ccc(-n2c(C)cc3c2CCCC3)cc1`: the enhancement is -0.647% (inactive). As for `CCS(=O)(=O)c1nc(S(=O)(=O)c2ccc(C)cc2)c(NCc2ccc(Cl)cc2)s1`, the figure is 0.719% (inactive); as for `Cc1ccc(S(=O)(=O)N2CCN(CC(=O)N/N=C/c3ccc(Br)s3)CC2)cc1`, 47.7% (active).

Take `COC(=O)/C(C#N)=C/c1occc1C`: the enhancement was 32.7% (active).

`O=C1N=C(N2CCOCC2)S/C1=C\C=C/c1ccccc1`: the enhancement was -2.61% (inactive). As for `COc1ccc(OC)c(NC(=O)Cn2c(=O)n(Cc3ccccc3)c(=O)c3ccccc32)c1`, the figure is -7.19% (inactive); as for `CCCn1c2ccccc2c2cnn(CC(=O)NCC3CCN(Cc4ccc(C)cc4)CC3)c(=O)c21`, 1.43% (inactive); as for `COc1ccc(NC(=O)C2CCCN(S(=O)(=O)c3cccc4nonc34)C2)cc1Cl` (stereo not given), -6.01% (inactive). In the case of `CCOc1cc(CN2CCCC(CO)(Cc3ccc(F)cc3F)C2)ccc1OC` (stereo not given), the enhancement was 45.4% (active). Consider `O=C(Nc1ccc(-c2nc3cc(NC(=O)c4ccccc4Cl)ccc3o2)cc1)c1ccccc1Cl`, for which the enhancement is -6.24% (inactive). As for `Cc1cc(C)n(S(=O)(=O)c2cccc([N+](=O)[O-])c2)n1`, the figure is -7.84% (inactive); as for `CC(C)Cn1c(N)c(C(=O)COC(=O)CN2C(=O)C3CC=CCC3C2=O)c(=O)n(C)c1=O` (stereo not given), 0.142% (inactive); as for `O=C(NCCc1ccccc1)C1CC1`, -3.66% (inactive). As for `Cc1ccc(CCNC(=O)c2ccc3c(c2)N(Cc2cc(C)ccc2C)C(=O)c2ccccc2S3=O)cc1` (stereo not given), the figure is 26.1% (inactive). As to `Cc1nn(Cc2ccccc2)c(C)c1C(=O)N1CCN(CC(=O)Nc2ccccc2Cl)CC1`, the enhancement is 66.2% (active).

In the case of `CCC(=O)Nc1ccccc1C(=O)N1CCN(Cc2ccccc2)CC1`, the enhancement is 8.38% (inactive). As to `Cc1cc(C)cc(Nc2ncnc3onc(-c4ccc(F)cc4)c23)c1`, the enhancement is 5.09% (inactive).

With `CCCn1c2ccccc2c2cnn(CC(=O)N(CC)c3cc(C)ccc3C)c(=O)c21`, the enhancement was -3.36% (inactive).

Regarding `CCOc1ccccc1NC(=O)COc1ccc(S(=O)(=O)N2CCCC2)cc1`, the enhancement was 19.7% (inactive). Consider `CCn1c2ccccc2c2nnc(SCC(=O)O)nc21`, for which the enhancement is -1.5% (inactive). For the molecule `C=CCOc1cccc(C2NC(=O)c3ccccc3O2)c1` (stereo not given), the enhancement is -1.8% (inactive). As for `CCN(CC)c1cc(NC2CCCCC2)c2c3c(onc13)-c1ccccc1C2=O`, the figure is 3.4% (inactive).

Take `COc1ccc(-c2nc3sc(CCNS(=O)(=O)c4ccc(F)c(C)c4)c(C)n3n2)cc1`: the enhancement was -2.89% (inactive). In the case of `Cc1ccc(C(=O)Nc2cc3c(cc2N2CCCC2)n(C)c(=O)c(=O)n3C)cc1`, the enhancement was 32.4% (active). With `O=C(O)c1ccc(Nc2nc(-c3ccccc3)c3cc(Br)ccc3n2)cc1`, the enhancement was 7.15% (inactive). With `CCOc1ncccc1C(=O)OCC(=O)NC1CC1`, the enhancement is 6.62% (inactive). Regarding `Cc1ccc(C(=O)Nc2ccc(OCc3cc(=O)n4c5c(sc4n3)CCCC5)cc2)cc1`, the enhancement was -8.75% (inactive).

Regarding `Cc1cccc(OCC(=O)N(Cc2ccc(C(C)C)cc2)Cc2ccco2)c1C`, the enhancement was 3.9% (inactive).

As to `Cc1cc(NS(=O)(=O)c2ccc(NC(=O)c3ccccc3C)cc2)nc(C)n1`, the enhancement is 10.7% (inactive). As for `COc1ccc2c(c1)Cc1sc(NC(=O)c3ccccc3Br)nc1-2`, the figure is 4.8% (inactive); as for `CC1CCN(CC(=O)c2c[nH]c3ccccc23)CC1`, 38% (active); as for `O=C(NC1CCCCCCC1)c1cccs1`, -1.69% (inactive). As for `Cc1ccccc1N1CCN(S(=O)(=O)c2ccc3ccccc3c2)CC1`, the enhancement was -5.29% (inactive). On to `CCOC(=O)C1CCN(C(=O)C2(NC(=O)Nc3cccc(F)c3)CCCCC2)CC1`, for which the enhancement was 34.3% (active).

With `CC(C)(C)c1ccc(C(=O)N2CCC(c3nc(-c4ccc(S(=O)(=O)N5CCCC5)cc4)no3)CC2)cc1`, the enhancement is -2.71% (inactive). On to `NC(N)=Nc1nc(-c2ccccc2)c2cc(Cl)ccc2n1`, for which the enhancement is 48.4% (active). Consider `COc1ccc(NC(=O)C2CCN(c3ccc(Sc4ccc(C)cc4)nn3)CC2)c(OC)c1`, for which the enhancement is 7.96% (inactive).

For the origin of these results see PubChem BioAssay AID493056 (National Center for Advancing Translational Sciences (NCATS), 2011).
